# From the supplement of paper PMC7724964
# ± gives the standard deviation of the averaged measurements.
# T1: UEVLD 1-145 UEV (domain begin residue: 1, domain end residue: 145), Q8IX04
# T1 chain: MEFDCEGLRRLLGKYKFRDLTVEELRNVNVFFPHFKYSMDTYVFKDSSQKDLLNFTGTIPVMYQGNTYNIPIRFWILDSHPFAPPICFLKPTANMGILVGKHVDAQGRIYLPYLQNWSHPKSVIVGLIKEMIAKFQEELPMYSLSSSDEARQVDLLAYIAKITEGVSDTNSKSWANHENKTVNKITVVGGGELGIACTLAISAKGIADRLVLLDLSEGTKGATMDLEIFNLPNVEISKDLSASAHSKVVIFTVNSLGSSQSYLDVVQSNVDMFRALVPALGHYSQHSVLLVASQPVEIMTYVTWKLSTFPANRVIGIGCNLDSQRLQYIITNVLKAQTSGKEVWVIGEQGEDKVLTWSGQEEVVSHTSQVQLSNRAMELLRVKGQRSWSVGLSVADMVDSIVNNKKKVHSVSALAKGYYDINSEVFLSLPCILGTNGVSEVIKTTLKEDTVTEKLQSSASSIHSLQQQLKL
# T2: TSG101 1-145 UEV (domain begin residue: 1, domain end residue: 145), Q99816
# T2 chain: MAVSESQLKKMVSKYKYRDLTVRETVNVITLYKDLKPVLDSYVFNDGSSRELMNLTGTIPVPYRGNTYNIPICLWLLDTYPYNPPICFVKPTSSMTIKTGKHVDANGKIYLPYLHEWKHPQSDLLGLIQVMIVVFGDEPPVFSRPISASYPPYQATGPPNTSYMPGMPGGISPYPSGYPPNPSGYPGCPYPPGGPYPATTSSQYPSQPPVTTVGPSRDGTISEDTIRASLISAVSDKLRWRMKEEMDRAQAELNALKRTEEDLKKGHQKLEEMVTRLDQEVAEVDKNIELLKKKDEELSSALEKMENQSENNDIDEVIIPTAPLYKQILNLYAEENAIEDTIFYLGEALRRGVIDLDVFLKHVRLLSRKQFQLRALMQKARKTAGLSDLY
# T3: UQCRB 8-111 UCR_14kD (domain begin residue: 8, domain end residue: 111), P14927
# T3 chain: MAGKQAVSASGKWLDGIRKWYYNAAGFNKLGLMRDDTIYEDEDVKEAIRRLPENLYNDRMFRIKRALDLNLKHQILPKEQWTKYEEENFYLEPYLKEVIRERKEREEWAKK
# B1: unnamed (peptide)
# chain: HQWQGDWDHEHIMMYW
# B2: unnamed (peptide)
# chain: MDVAAQPWIPIVPPEG
# B3: unnamed (peptide)
# chain: QMNVQAQEWWPAHMTF
# B4: unnamed (peptide)
# chain: FEHLEYSHPYLWEMYF
# B5: unnamed (peptide)
# chain: DDIWPVSAVHAQPFMV
# B6: unnamed (peptide)
# chain: EQDQDLEYRMHMEKWW
# B7: unnamed (peptide)
# chain: EWQWHNSVDWVPHKAT
# B8: unnamed (peptide)
# chain: YGMSIDASSFVPYEFW
# B9: unnamed (peptide)
# chain: ALSMSAEPFHPMVNYV
# B10: unnamed (peptide)
# chain: AWSMLDIANIKPWNPM
# B11: unnamed (peptide)
# chain: LSYESAPWWPHMPAEF
# B12: unnamed (peptide)
# chain: GPLHPTAPVWENMLKY
# B13: unnamed (peptide)
# chain: DLHYDWSLEYWTSLLQ
# B14: unnamed (peptide)
# chain: VLDINAQPFHQSGFNH
# B15: unnamed (peptide)
# chain: FDRWESRRQSIGLELS
# B16: unnamed (peptide)
# chain: EDHWWIASMWRDQAVQ
# B17: unnamed (peptide)
# chain: VLPDWMAQHAWEWTGH
# B18: unnamed (peptide)
# chain: NNQVMNVNATPYYWPT
# B19: unnamed (peptide)
# chain: APFTLWESSMEALGEL
# B20: unnamed (peptide)
# chain: WRQDLETESLMQWFLW
# B21: unnamed (peptide)
# chain: NFNYPEQMYSYNPHWI
# B22: unnamed (peptide)
# chain: MTVVEWWTDAQIAEWM
# B23: unnamed (peptide)
# chain: PAWPPWPAEAVWEATK
# B24: unnamed (peptide)
# chain: WGHDWMMEWNTLQPMS
# B25: unnamed (peptide)
# chain: DRNAEMAIRQYFMYHE
# B26: unnamed (peptide)
# chain: SKELSVNAIPFDPHWY
# B27: unnamed (peptide)
# chain: SQLSIMSLEAAPFTWE
# B28: unnamed (peptide)
# chain: FDKWEQRRSVPMGQVQ
# B29: unnamed (peptide)
# chain: MQEAPYNPAWMEVPEL
# B30: unnamed (peptide)
# chain: MSQDWPWPDLSWFDEP
# B31: unnamed (peptide)
# chain: EFLNVMAPSWVDITEW
# B32: unnamed (peptide)
# chain: TGVEMMSYKAKPFYPE
# B33: unnamed (peptide)
# chain: EMWVFTPAEWFQIYLN
# B34: unnamed (peptide)
# chain: SLEWWNDISHPYWWHQ
# B35: unnamed (peptide)
# chain: ERFTLFQSSMDSILMF
# B36: unnamed (peptide)
# chain: VSDLWWNPTWSSQETI
# B37: unnamed (peptide)
# chain: VMTLSPHATPYYPQMQ
# B38: unnamed (peptide)
# chain: QVGWWMELDHPFWWHQ
# B39: unnamed (peptide)
# chain: EWGSGWLNFQAAEFIV
# B40: unnamed (peptide)
# chain: LGQQYQMWEYMASLYN
# B41: unnamed (peptide)
# chain: YQPNMASAPEWVWESH
# B42: unnamed (peptide)
# chain: EFEWIDHFLGNMESGL
# B43: unnamed (peptide)
# chain: KLDVFAVPFLSSQHEY
# B44: unnamed (peptide)
# chain: FMDMWHWQQLEDYMFL
# B45: unnamed (peptide)
# chain: EALNIFSPMWEPQYVV
# B46: unnamed (peptide)
# chain: ELSIWADAFQPHWHKV
# B47: unnamed (peptide)
# chain: MNIDAREWSPASWEVH
# B48: unnamed (peptide)
# chain: FSRWEQRQMQSVGGAG
# B49: unnamed (peptide)
# chain: EHMWDAQMWEWSWWDL
# B50: unnamed (peptide)
# chain: DPYWVWPDLPHNVSHP
# B51: unnamed (peptide)
# chain: LSVAAPMFVPNNAVVS
# B52: unnamed (peptide)
# chain: TNSMPQWAQSQLAMYR
# B53: unnamed (peptide)
# chain: IQDWPELPEVMMHWTL
# B54: unnamed (peptide)
# chain: LDWRMAPEWQWITHHL
# B55: unnamed (peptide)
# chain: YIDYTFFEDGYYRVIE
# B56: unnamed (peptide)
# chain: FDWRETLWESSQWMIA
# B57: unnamed (peptide)
# chain: VPWSENQEWQWIFEAV
# How the values were obtained:
# Assay in all cases: phage ELISA signal ratio (GST-PRM binding over GST background); higher = stronger binding of peptide-phage to the PRM
# [1] = molecular target: T1, UEVLD 1-145 UEV (domain begin residue: …
# Procedure, shortened: (§1)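 Each value is the phage ELISA signal on the glutathione S-transferase (GST)-domain fusion divided by the signal on GST alone. Human peptide recognition domains were expressed in 96-well plates, fused to the C-terminus of GST, and selected against an M13 phage library carrying randomized, cysteine-free, glycine-flanked hexadecapeptides on the gene-8 major coat protein. After five selection rounds, approximately 48 individual clones from rounds 4 and 5 were tested by phage ELISA, and positive clones were sequenced.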
# [2] = molecular target: UBR5 2391-2453 PABP (domain begin residue: 2391, domain end residue: 2453), O95071
# Sequence of UBR5 2391-2453 PABP (domain begin residue: 2391, domain end residue: 2453), O95071 (O95071 whole entry): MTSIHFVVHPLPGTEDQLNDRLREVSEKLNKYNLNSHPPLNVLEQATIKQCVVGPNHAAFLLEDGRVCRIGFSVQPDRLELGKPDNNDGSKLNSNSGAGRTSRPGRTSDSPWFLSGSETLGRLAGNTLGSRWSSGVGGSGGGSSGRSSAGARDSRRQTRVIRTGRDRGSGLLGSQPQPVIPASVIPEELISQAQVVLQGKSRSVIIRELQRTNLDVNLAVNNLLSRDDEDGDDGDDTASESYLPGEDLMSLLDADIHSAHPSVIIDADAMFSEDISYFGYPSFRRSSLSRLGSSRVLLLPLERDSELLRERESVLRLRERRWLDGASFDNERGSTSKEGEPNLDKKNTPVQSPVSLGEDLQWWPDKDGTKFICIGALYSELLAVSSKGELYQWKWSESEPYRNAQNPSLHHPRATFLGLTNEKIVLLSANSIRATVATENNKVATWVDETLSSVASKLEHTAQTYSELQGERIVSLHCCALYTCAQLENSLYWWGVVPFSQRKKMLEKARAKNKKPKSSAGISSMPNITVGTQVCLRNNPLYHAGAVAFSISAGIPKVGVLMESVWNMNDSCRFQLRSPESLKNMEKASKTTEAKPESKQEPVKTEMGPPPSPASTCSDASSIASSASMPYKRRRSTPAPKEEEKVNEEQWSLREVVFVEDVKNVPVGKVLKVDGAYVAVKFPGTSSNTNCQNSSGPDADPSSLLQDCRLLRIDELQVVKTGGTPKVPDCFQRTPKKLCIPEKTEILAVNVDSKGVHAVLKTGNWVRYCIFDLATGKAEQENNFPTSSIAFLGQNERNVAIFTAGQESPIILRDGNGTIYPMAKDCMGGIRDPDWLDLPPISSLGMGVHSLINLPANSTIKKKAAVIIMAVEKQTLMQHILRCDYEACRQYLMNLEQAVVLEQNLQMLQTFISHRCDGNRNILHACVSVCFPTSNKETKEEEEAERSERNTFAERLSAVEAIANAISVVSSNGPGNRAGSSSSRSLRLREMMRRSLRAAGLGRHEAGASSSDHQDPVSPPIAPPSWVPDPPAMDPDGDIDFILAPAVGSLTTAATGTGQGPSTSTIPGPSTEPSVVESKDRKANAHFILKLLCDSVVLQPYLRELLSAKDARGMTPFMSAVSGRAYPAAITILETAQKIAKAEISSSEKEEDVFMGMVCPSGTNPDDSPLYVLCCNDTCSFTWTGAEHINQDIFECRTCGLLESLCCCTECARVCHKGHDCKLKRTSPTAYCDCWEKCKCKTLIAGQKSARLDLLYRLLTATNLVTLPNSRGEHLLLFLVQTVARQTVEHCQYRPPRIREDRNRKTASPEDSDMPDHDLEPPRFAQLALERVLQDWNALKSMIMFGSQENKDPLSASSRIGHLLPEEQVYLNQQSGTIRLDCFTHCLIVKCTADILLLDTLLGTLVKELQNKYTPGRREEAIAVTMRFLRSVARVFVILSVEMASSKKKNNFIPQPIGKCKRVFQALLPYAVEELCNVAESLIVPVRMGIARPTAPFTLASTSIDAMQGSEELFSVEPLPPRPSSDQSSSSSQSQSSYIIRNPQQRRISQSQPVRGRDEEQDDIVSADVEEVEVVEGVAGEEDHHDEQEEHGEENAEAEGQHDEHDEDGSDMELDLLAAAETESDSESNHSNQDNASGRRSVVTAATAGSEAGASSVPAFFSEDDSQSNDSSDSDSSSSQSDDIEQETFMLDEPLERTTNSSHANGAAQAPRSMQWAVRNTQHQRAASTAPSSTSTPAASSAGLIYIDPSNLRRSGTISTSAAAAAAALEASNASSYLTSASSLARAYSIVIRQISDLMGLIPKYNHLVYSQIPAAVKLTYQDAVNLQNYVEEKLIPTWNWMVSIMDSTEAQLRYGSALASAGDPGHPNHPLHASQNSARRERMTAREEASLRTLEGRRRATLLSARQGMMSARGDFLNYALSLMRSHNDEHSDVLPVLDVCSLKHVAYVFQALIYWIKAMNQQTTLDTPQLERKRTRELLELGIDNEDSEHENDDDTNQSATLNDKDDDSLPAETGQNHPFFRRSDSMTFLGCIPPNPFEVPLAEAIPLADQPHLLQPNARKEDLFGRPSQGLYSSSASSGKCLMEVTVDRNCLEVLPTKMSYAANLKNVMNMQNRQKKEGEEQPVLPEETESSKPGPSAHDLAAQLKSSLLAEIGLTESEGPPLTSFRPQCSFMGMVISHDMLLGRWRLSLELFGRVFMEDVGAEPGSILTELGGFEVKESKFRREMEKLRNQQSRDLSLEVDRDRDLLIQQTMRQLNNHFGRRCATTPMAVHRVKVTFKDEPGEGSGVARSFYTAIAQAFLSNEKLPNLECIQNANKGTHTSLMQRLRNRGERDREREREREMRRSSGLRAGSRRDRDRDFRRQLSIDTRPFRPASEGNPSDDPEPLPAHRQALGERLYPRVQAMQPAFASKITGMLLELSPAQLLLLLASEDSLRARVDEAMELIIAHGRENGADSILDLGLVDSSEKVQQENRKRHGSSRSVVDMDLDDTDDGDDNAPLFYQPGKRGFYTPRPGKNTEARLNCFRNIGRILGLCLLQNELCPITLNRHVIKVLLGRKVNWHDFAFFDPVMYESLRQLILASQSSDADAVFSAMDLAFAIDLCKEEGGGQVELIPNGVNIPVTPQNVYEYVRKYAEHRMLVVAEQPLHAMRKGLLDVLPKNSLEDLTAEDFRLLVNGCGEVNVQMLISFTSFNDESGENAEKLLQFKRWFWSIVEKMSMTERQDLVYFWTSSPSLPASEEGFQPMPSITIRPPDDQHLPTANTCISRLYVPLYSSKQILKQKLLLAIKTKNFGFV
# Procedure, shortened: as §1
# [3] = molecular target: UBE2V2 1-145 UQ_con (domain begin residue: 1, domain end residue: 145), Q15819
# Sequence of UBE2V2 1-145 UQ_con (domain begin residue: 1, domain end residue: 145), Q15819 (Q15819 whole entry): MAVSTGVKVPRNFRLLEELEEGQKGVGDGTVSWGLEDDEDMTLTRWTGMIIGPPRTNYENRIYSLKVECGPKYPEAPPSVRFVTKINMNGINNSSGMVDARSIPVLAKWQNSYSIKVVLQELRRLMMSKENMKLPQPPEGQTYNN
# Procedure, shortened: as §1
# [4] = molecular target: T2, TSG101 1-145 UEV (domain begin residue: …
# Procedure, shortened: as §1
# [5] = molecular target: UBA52 1-76 Ubiquitin (domain begin residue: 1, domain end residue: 76), P62987
# Procedure, shortened: as §1
# [6] = molecular target: U2AF2 372-475 RRM_1 (domain begin residue: 372, domain end residue: 475), P26368
# Sequence of U2AF2 372-475 RRM_1 (domain begin residue: 372, domain end residue: 475), P26368 (P26368 whole entry): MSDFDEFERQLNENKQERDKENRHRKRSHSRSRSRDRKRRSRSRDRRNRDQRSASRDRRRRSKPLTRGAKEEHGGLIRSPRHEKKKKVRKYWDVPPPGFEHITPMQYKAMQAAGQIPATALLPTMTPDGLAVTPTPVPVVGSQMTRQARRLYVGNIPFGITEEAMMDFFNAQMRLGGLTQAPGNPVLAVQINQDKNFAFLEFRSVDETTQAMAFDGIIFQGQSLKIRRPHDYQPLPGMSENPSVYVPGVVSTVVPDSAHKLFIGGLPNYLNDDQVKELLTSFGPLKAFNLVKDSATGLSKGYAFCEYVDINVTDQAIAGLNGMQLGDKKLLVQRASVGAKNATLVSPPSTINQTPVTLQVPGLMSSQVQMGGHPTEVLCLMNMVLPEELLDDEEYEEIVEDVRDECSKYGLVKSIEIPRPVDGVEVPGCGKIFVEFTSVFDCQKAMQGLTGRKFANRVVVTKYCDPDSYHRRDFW
# Procedure, shortened: as §1
# [7] = molecular target: T3, UQCRB 8-111 UCR_14kD (domain begin …
# Procedure, shortened: as §1
# [8] = molecular target: VASP 1-114 WH1 (domain begin residue: 1, domain end residue: 114), P50552
# Sequence of VASP 1-114 WH1 (domain begin residue: 1, domain end residue: 114), P50552 (P50552 whole entry): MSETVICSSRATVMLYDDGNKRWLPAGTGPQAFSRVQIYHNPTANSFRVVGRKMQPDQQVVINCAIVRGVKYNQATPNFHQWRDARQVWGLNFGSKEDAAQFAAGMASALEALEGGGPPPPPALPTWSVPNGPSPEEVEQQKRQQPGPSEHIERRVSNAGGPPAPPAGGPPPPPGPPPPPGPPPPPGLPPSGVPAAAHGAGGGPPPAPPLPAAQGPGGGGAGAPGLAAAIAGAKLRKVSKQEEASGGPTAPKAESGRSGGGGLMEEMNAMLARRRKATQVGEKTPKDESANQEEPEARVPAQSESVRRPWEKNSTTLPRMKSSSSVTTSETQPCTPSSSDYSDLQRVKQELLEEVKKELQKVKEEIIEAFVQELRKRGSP
# Procedure, shortened: as §1
# [9] = molecular target: UBE2D2 1-147 UQ_con (domain begin residue: 1, domain end residue: 147), P62837
# Sequence of UBE2D2 1-147 UQ_con (domain begin residue: 1, domain end residue: 147), P62837 (P62837 whole entry): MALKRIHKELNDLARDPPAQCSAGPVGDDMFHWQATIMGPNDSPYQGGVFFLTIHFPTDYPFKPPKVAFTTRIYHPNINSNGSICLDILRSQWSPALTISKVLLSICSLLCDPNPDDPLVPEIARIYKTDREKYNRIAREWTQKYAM
# Procedure, shortened: as §1
binder,measurement,setting,value
B1,phage ELISA signal ratio,[1],24.1
B2,phage ELISA signal ratio,[2],28.6
B3,phage ELISA signal ratio,[2],18.6
B4,phage ELISA signal ratio,[3],5.45
B5,phage ELISA signal ratio,[2],21.2
B6,phage ELISA signal ratio,[1],19.8
B7,phage ELISA signal ratio,[2],12.4
B8,phage ELISA signal ratio,[2],17.8
B9,phage ELISA signal ratio,[2],30.1
B10,phage ELISA signal ratio,[2],18.4
B11,phage ELISA signal ratio,[2],13.2
B12,phage ELISA signal ratio,[4],15.7
B13,phage ELISA signal ratio,[5],17.2
B14,phage ELISA signal ratio,[2],25.7
B15,phage ELISA signal ratio,[6],8.37
B16,phage ELISA signal ratio,[1],18.1
B17,phage ELISA signal ratio,[7],23.9
B18,phage ELISA signal ratio,[2],19.4
B19,phage ELISA signal ratio,[1],23.3
B20,phage ELISA signal ratio,[1],15.2
B21,phage ELISA signal ratio,[4],20.4 ± 0.54
B22,phage ELISA signal ratio,[5],12.5
B23,phage ELISA signal ratio,[8],12.3
B24,phage ELISA signal ratio,[9],4.08
B25,phage ELISA signal ratio,[3],8.43
B26,phage ELISA signal ratio,[2],4.24
B27,phage ELISA signal ratio,[2],10.5
B28,phage ELISA signal ratio,[6],3.6
B29,phage ELISA signal ratio,[4],27.7
B30,phage ELISA signal ratio,[1],7.15
B31,phage ELISA signal ratio,[2],16.9
B32,phage ELISA signal ratio,[2],7.69
B33,phage ELISA signal ratio,[5],16.2
B34,phage ELISA signal ratio,[3],6.28
B35,phage ELISA signal ratio,[1],26
B36,phage ELISA signal ratio,[4],9.75
B37,phage ELISA signal ratio,[2],5.69
B38,phage ELISA signal ratio,[3],8.59
B39,phage ELISA signal ratio,[2],8.2
B40,phage ELISA signal ratio,[1],11.4
B41,phage ELISA signal ratio,[4],29.4
B42,phage ELISA signal ratio,[1],8.99
B43,phage ELISA signal ratio,[2],22.6
B44,phage ELISA signal ratio,[7],4.85
B45,phage ELISA signal ratio,[2],19.5
B46,phage ELISA signal ratio,[2],21.8
B47,phage ELISA signal ratio,[2],3.6
B48,phage ELISA signal ratio,[6],6.45
B49,phage ELISA signal ratio,[5],15.1
B50,phage ELISA signal ratio,[8],19.2
B51,phage ELISA signal ratio,[2],5.76
B52,phage ELISA signal ratio,[3],21.3
B53,phage ELISA signal ratio,[8],9.17
B54,phage ELISA signal ratio,[1],3.3
B55,phage ELISA signal ratio,[3],5.72
B56,phage ELISA signal ratio,[1],22.7
B57,phage ELISA signal ratio,[1],29.3
